ADAM17 inh – ADAM17 inhibitors, primary screen, biochemical, QFRET; Disintegrin and metalloproteinase domain-containing protein 17 (Homo sapiens), P78536; recombinant ADAM17, EDANS/DABCYL FRET peptide cleavage; inhibition, % at 6.95 µM; 370,000 tested, 0.83% active;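 active = inhibition above the mean of compounds lying between control limits plus 3 SD, set per campaign, cut at about 8.5% in these data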;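 note: 0% = DMSO-only wells as the low control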
KLK7 zymogen act – proKLK7 zymogen activators, primary screen, biochemical, fluorescence intensity; purified proKLK7, EDANS-DABCYL substrate fluorescence; 100% is mature enzyme control, 0% vehicle; activation, % at 7 µM; 370,000 tested, 0.9% active;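 active = activation above the mean of all tested compounds plus 3 SD, computed per campaign excluding outliers beyond control limits, cut at about 13% in these data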
PLC-beta3 inh – human PLC-beta3 inhibitors, primary screen, biochemical, fluorescence | 1-phosphatidylinositol 4,5-bisphosphate phosphodiesterase beta-3 (Homo sapiens), Q01970 | AID 720704, 2013 | Purified PLC-beta3, fluorogenic substrate | inhibition, % at 12.2 µM | 370,000 tested, 0.18% active; in the data active = inhibition above about 11%;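 note: 0% = median of compound wells on plate and 100% = full blocker control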
PLCg1 inh – PLC-gamma1 enzyme inhibitors, primary screen, biochemical, fluorescence, purified enzyme; 370,000 tested, 0.84% active; inhibition, % at 12.2 µM; fluorogenic substrate; AID 720700, 2013; in the data active = inhibition above about 9.5%
HGIII-sPLA2 inh – human group III sPLA2 inhibitors, primary screen, biochemical, QFRET, BODIPY PC-A2 liposome substrate; AID 743126, 2013; QFRET BODIPY PC-A2 liposome hydrolysis, fluorescence; inhibition, % at 12.2 µM; 370,000 tested, 0.56% active; Group 3 secretory phospholipase A2 (Homo sapiens), Q9NZ20;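 active = inhibition above mean plus 3 SD of compounds lying within the high and low control bounds, cut at about 19% in these data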;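 note: 0% = median of test compound wells and 100% = no enzyme DMSO wells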
ADAM10 inh – human ADAM10 inhibitors, primary screen, biochemical, QFRET, HTS; 370,000 tested, 0.62% active; recombinant ADAM10, EDANS/DABCYL FRET peptide cleavage, 3 h; Disintegrin and metalloproteinase domain-containing protein 10 (Homo sapiens), O14672; inhibition, % at 7 µM;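 active = inhibition above a per-campaign cutoff equal to the mean of compounds falling between control-based bounds plus 3 SD, cut at about 20% in these data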;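 note: 0% = DMSO wells while the 100% control is not disclosed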
ADAM10 confirm – human ADAM10 inhibitors, confirmation, biochemical, QFRET, triplicate | ADAM10 QFRET peptide cleavage, EDANS fluorescence | shares compounds with ADAM10 inh | AID 743208, 2013 | inhibition, % at 6.95 µM | 2,100 tested, 1% active;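 active = inhibition above about 20% chosen separately for each screening run, limit read from the data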;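 note: 0% = DMSO wells and 100% = marimastat wells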
ADAM17 counter – ADAM17 inhibitors, counter-screen for ADAM10 exosite inhibitor project, biochemical, QFRET, high throughput. shares compounds with ADAM10 inh. ADAM17 QFRET peptide cleavage, EDANS fluorescence. inhibition, % at 6.95 µM. 2,100 tested, 0.5% active. AID 743214, 2013;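 active = mean triplicate inhibition above the solvent-only control wells' mean plus 3 SD, cut at about 12% in these data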;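 note: 0% = DMSO wells and 100% = marimastat wells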
The depositor's hits bear a star; i = inactive; . = no result given. The list is not random: actives were taken first. Their share in the collection is about 3.4%.

SMILES	ADAM17 inh	KLK7 zymogen act	PLC-beta3 inh	PLCg1 inh	HGIII-sPLA2 inh	ADAM10 inh	ADAM10 confirm	ADAM17 counter
COc1ccccc1C(C)NC(=O)c1ccccc1SCC(=O)N1CCCC1 (stereo unspecified)	-2	0	-5	3	7	-11	.	.
COc1ccc(CNC(=O)[C@H](NC(=O)C2CCN(C(=O)[C@@H](N)CCSC)CC2)C(C)C)cc1	-1	0	4	3	2	82*	-1	0
CC(=O)c1ccc(OCC(=O)N2CCN(S(=O)(=O)c3ccc(C)cc3C)CC2)cc1	0	0	-7	1	2	84*	-1	0
CCCCNC(=O)CN1C(=O)c2cccc(N)c2C1=O	-127	-30	i	i	4	-349	.	.
COc1cccc([C@@H](NC(=O)C(F)(F)F)[C@@H]2CCCC=C2c2ccccc2)c1	0	0	0	-2	1	8	.	.
COc1ccc(Cl)cc1NC(=O)CN(C)C(=O)CN1C(=O)NC(C)(c2ccc3ccccc3c2)C1=O (stereo unspecified)	5	0	1	5	-54	27*	2	0
CN(CC(=O)Nc1cccc(F)c1)C(=O)Cc1ccsc1	-5	0	-5	-4	12	-8	.	.
CC(=O)N1CCc2nc3ccccc3cc21	-39	9	-32	-21	4	-118	.	.
CC(C)(C)NC(=O)C(OC(=O)c1cccs1)c1ccccc1 (stereo unspecified)	-2	0	-3	5	3	9	.	.
O=C(O)c1cccc2c1C(=O)c1cccc3snc-2c13	-10	1	-25	-15	1	-26	.	.
C/C=C\C=C\C(=O)N1CC2(CC(c3cccc(NC(=O)CC)c3)=NO2)C[C@H]1C(N)=O (stereo partly specified)	-2	-1	-9	-6	-2	2	.	.
COc1ccc(C(=O)N2CC3(CC(c4cccc(NC(=O)COc5ccc(Cl)cc5)c4)=NO3)C[C@@H]2C(N)=O)cc1 (stereo partly specified)	5	1	3	9	-50	23*	3	1
Cc1ccc(SCCNC(=O)c2ccc(C)c(S(=O)(=O)Nc3ccccc3C)c2)cc1	6	-1	-1	2	-29	21*	8	3
Cc1ccccc1NC(=O)CN1CCN(c2nc(-c3ccccc3)cs2)CC1	4	1	3	0	0	6	.	.
NC(CCc1ccccc1)c1csc(NC(=O)NCCc2ccccc2)n1 (stereo unspecified)	0	1	-1	4	-4	1	.	.
CC(C)Oc1ccc2c(=O)c(-c3ccccc3)coc2c1	-3	0	0	1	-3	1	.	.
CCOC(=O)c1[nH]c(C)c(C(=O)NCc2ccc(OC)cc2)c1C	-2	0	5	2	3	68*	0	0
O=S(=O)(Nc1cccc(-c2ccc(N3CCCCCC3)nn2)c1)c1ccc(C(F)(F)F)cc1	7	0	-18	-9	-42	24*	6	3
Oc1ccc(-c2n[nH]c(=S)n2Cc2ccco2)cc1	-3	0	0	-1	5	-6	.	.
Cc1ccc(C2C(/C=C3/SC(=S)NC3=O)=C(c3cccs3)Oc3ccccc32)cc1 (stereo unspecified)	5	0	-3	1	-23	20*	14	2
Cc1ccc(C(=O)CCC(=O)OCC(=O)N2c3ccccc3NC(=O)C2(C)C)cc1	2	0	-3	9	1	-13	.	.

Bioassay records: PubChem BioAssay, The Scripps Research Institute Molecular Screening Center
